# Source: PubChem (several laboratories)
# NTR1 agonist – agonists of human neurotensin receptor NTR1; P30989; NTR1-U2OS beta-arrestin-GFP spot imaging, agonist mode; activation, % at 20 µM; actives 0.17% (n = 330,000); AID 493036;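 active = activation at or above 40% of the spot to cytoplasm intensity ratio, with at least 20 cells analyzed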;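 note: 0% = DMSO without peptide and 100% = 100 nM NTR1 peptide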
# Target sequence (P30989 whole entry, looked up): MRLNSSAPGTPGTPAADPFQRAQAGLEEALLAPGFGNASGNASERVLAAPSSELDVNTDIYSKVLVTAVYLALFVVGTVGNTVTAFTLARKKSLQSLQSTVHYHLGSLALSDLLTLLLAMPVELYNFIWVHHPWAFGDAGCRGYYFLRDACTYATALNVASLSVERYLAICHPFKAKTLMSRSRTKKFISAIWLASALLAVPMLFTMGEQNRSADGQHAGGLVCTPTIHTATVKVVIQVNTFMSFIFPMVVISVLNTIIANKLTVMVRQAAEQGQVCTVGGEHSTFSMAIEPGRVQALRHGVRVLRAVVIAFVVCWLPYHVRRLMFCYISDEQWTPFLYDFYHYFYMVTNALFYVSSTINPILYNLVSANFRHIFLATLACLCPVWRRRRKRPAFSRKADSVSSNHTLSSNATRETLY
# Beta2AR agonist – human beta-2 adrenergic receptor agonism by FAP; response, % (test concentration not listed); AID 504454; actives 0.43% (n = 340,000); Am2.2-beta2AR cells, FAP receptor internalization, flow cytometry;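 active = response above a set limit, near 3 SD of response in nonfluorescent compounds, cut at about 42% in these data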
# HTR2A ag – mouse HTR2A agonism via beta-arrestin recruitment | CHO-K1 mHTR2A beta-arrestin complementation, luminescence; percent of 30 µM serotonin response | actives 0.66% (n = 360,000) | activation, % at 7.6 µM | P35363;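 active = activation above a run cutoff, the mean activation of all tested compounds plus 3 SD, cut at about 14% in these data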;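 note: 0% = plate median of compound wells and 100% = 30 µM serotonin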
# Granule exo inh – blocks lytic granule exocytosis; TALL-104 LAMP-1 surface exposure, flow cytometry; cells stimulated with thapsigargin and PMA; inhibition, % at 10 µM; actives 0.66% (n = 360,000); AID 651702;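 active = inhibition above about 55%, limit read from the data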
# ABHD5-PLIN5 inh – blocks binding of human ABHD5 to perilipin-5; Q00G26+Q8WTS1; Split G. princeps luciferase complementation, luminescence, 4 h; inhibition, % at 4 µM; actives 0.78% (n = 360,000);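 active = inhibition above the mean inhibition across every tested compound plus 3 SD, cut at about 22% in these data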;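 note: 0% = DMSO only wells and the 100% control is not disclosed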
# ABHD5 PLIN5 conf – ABHD5-PLIN5 interaction inhibition, confirmed; shares compounds with ABHD5-PLIN5 inh; biochemical ABHD5-PLIN5 interaction, luminescence; inhibition, % at 4 µM; actives 67% (n = 2,200); AID 651612; in the data active = inhibition above about 23%;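 note: 0% = DMSO vehicle wells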
# HNF4 split-luc – active in HNF4 split-luciferase counter-screen for ABHD5-PLIN5 inhibitors; actives 77% (n = 2,200); shares compounds with ABHD5-PLIN5 inh; inhibition, % at 4 µM; HNF4 dimerization, luminescence, biochemical;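 active = mean inhibition across replicate wells exceeding the computed hit threshold, cut at about 13% in these data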;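 note: light from luciferase halves that rejoin when HNF4 fusion proteins dimerize; 0% = DMSO only wells and the 100% control is not given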
# * marks the source's active call; other numbers are inactive results; ? = inconclusive; nt = not tested or not shown. Sampled rows, rich in hits. Any-hit rate of the full collection: about 2.3%.
SMILES,NTR1 agonist,Beta2AR agonist,HTR2A ag,Granule exo inh,ABHD5-PLIN5 inh,ABHD5 PLIN5 conf,HNF4 split-luc
CCOC(=O)Cc1csc(NC(=O)NC2(C(F)(F)F)Oc3ccc(Cl)cc3O2)n1 (configuration not stated),0,6,2,-2,25*,54*,60*
NS(=O)(=O)c1ccc(N=Nc2ccc(O)c3ncccc23)cc1,0,15,-13,3,24*,29*,20*
CCN(CC)C(=O)N1CCN(C)CC1,2,3,-3,-3,38*,80*,37*
COc1cccc(CNC(=O)C2CCN(S(=O)(=O)c3ccc4c(c3)C(C)(C)C(=O)N4C)CC2)c1,nt,nt,-3,-2,2,nt,nt
CC(/C=N\N1CCN(Cc2ccc(C)cc2)CC1)=C\c1ccccc1,2,1,-5,0,-11,nt,nt
Cc1cc(C)cc(NC(=O)CSc2nc(CSc3ccc(Cl)cc3)cc(=O)[nH]2)c1,4,7,3,6,10,nt,nt
O=C(O)c1ccc(Oc2ccc([N+](=O)[O-])cc2)c([N+](=O)[O-])c1,nt,-2,4,3,5,nt,nt
Cc1ccc2nc(-c3ccco3)c(Cc3cccc(F)c3)n2c1,nt,nt,-2,24,56*,11,20*
COc1ccc(CN(C)C(=O)c2ccc(Cl)c(S(=O)(=O)NCc3cccnc3)c2)cc1F,-2,-5,-1,1,2,nt,nt
COC(=O)C1CCN(C2CN(Cc3ccc([N+](=O)[O-])cc3)S(=O)(=O)C2)CC1 (configuration not stated),nt,nt,4,-1,-3,nt,nt
CC(NC(=O)COC(=O)c1cc(NS(=O)(=O)c2ccc(Cl)c([N+](=O)[O-])c2)ccc1O)C1CC2CCC1C2 (configuration not stated),15,11,1,10,0,nt,nt
O=C1C(=O)C(Cl)=C(Cl)C(Cl)=C1Cl,nt,nt,-1,-6,27*,51*,29*
CC[n+]1c(/C=C/c2ccc(N(C)C)cc2)ccc2ccccc21,nt,-82,-2,-4,29*,27*,28*
Cc1sc2nc3c4ccccc4c(NCc4ccco4)nn3c(=O)c2c1C,1,-8,4,0,32*,46*,63*
Nn1cnc2c(c1=O)C1(CCCCC1)Cc1ccccc1-2,5,-2,0,-10,2,nt,nt
Cc1nn(-c2ccccc2)c(C)c1/C=N/NC(=O)c1cc(-c2cccc3ccccc23)n[nH]1,3,-2,-10,5,-8,nt,nt
NC(=O)c1ccccc1NC(=O)COc1ccc(Cl)cc1,-1,-2,1,4,46*,5,-2
CCN(C(=O)CN1C(=O)S/C(=C\C=C\c2ccccc2)C1=O)C1CCS(=O)(=O)C1 (configuration not stated),-1,-9,12,-5,56*,17,22*
O=C(O)c1ccc(Sc2ccccn2)c([N+](=O)[O-])c1,0,-4,2,-1,1,nt,nt
CC1=NN(C(=O)c2ccc(Cn3nc(C)cc3C)o2)C(O)(C(F)(F)F)C1 (configuration not stated),-2,0,-2,-2,58*,6,-2
Cc1ccc(NC(=O)CCc2nnc3ccc(NCc4ccco4)nn23)nc1,1,0,-1,1,39*,14,24*
CC(C)(C)c1ccc(/C=N/Nc2nncn2N)cc1,0,-13,0,-11,-32,nt,nt
CCc1nnc(NC(=O)c2nc(S(=O)(=O)Cc3cccc(C)c3)ncc2Cl)s1,1,14,-3,?,33*,82*,49*
CN1OC[C@@H]2CN(S(=O)(=O)c3ccccc3)[C@H](c3ccc(-n4ccnc4)cc3)C[C@@H]21,nt,nt,2,6,-2,nt,nt
Cc1ccc2nc(NC(=O)CN3C(=O)C4CC=CCC4C3=O)sc2c1 (configuration not stated),-1,7,4,-2,10,nt,nt
CN(CCOc1ccccc1)CCOc1ccccc1,-3,-3,-15,-8,-3,nt,nt
COc1ccc(-n2c(O)c(C=NC3CC3)c(=O)[nH]c2=O)cc1,1,6,-1,-2,1,nt,nt
